Results reported in article PMC4336329 (PLoS ONE, 2015).
The campaign covered roughly 310,000 compounds. About 14,000 (4.5%) showed an effect of 50% or more. Effects have a minus sign here. For the sample, strong results were picked, then their nearest neighbours and some compounds at random.

biological target: human ether-à-go-go-related gene (hERG) potassium channel (human, UniProt Q12809); experiment: primary screen, population patch clamp on CHO cells stably expressing hERG; higher = less effect of the substance
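Further: peak tail current of the secondary pulse compared with the same well before compound.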

Sequence of human ether-à-go-go-related gene (hERG) potassium channel (Q12809 whole entry, looked up): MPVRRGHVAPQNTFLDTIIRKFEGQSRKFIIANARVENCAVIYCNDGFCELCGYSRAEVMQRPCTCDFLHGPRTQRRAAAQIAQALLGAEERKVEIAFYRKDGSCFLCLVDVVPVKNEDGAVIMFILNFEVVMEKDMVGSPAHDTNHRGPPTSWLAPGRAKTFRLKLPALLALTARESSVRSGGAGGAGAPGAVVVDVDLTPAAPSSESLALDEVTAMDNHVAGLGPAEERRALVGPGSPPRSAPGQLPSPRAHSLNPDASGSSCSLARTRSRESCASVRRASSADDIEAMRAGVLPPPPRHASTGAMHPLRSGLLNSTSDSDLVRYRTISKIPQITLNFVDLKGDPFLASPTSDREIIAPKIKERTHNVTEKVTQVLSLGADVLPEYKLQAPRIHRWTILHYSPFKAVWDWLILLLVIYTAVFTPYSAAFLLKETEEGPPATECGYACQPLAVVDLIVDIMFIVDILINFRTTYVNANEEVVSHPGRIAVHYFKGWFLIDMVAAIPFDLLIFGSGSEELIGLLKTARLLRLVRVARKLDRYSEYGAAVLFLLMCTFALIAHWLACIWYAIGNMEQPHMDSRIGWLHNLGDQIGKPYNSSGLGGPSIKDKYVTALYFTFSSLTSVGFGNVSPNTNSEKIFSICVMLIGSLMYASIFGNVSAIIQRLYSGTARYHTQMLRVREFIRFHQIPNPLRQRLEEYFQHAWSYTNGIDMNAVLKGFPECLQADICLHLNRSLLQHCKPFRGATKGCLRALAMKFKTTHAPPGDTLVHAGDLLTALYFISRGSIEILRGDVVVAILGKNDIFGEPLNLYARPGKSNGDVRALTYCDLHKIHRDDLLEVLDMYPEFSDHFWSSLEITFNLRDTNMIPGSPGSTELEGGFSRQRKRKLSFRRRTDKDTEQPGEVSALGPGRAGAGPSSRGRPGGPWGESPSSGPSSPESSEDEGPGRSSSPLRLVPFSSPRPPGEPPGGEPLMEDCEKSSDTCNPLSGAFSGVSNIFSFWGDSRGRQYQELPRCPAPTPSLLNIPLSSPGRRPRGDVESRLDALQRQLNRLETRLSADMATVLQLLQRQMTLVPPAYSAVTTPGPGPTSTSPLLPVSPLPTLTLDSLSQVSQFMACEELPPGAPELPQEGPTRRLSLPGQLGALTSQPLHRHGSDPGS

Structure (SMILES) | hERG current change (%, negative = inhibition) at 10uM [%]
CCCc1c(C(=O)N/N=C/c2ccccc2OCc2ccc(F)cc2)nnn1-c1nonc1N | 18.6
O=C(c1ccccc1F)N1CCN(c2ccc([N+](=O)[O-])c(NCC3CCCO3)c2)CC1 (stereo not drawn) | -80.8
COc1ccc(C)c2sc(N(CCN(C)C)C(=O)c3cccc(N4C(=O)CCC4=O)c3)nc12.Cl | -57.9
CC(C)OC(=O)NCCOC(=O)Nc1ccccc1Cl | 21.6
COc1ccnc(CN(C)C(=O)C2CCC(=O)N(CCN(C)C)C2)c1 (stereo not drawn) | 17.5
CCCCN(C)C(=O)c1cc2c(s1)-c1ccccc1S(=O)(=O)C2 | -56.5
Cc1occc1-c1nnc(SCCNCCO)o1.O=C(O)C(=O)O | 63.6
Cc1cc(F)ccc1S(=O)(=O)Nc1ccccc1C(=O)Nc1ccccc1-c1nc2ccccc2[nH]1 | 4.92
CC(C)c1ccc(N(CC(=O)NC(C)(C)C)C(=O)CCC(=O)Nc2nccs2)cc1 | 2.7
CCOc1ccc(-c2nc(C#N)c(NCC(C)C)o2)cc1 | 7.61
CCN1CCN(P2(=O)C=C(c3ccccc3)OC(c3ccccc3)=C2)CC1 | -77.9
O=C(NCc1ccccc1)C1C(=O)N(Cc2ccccc2)C(=O)C1C1(O)CCCC1 (stereo not drawn) | 2.87
COc1ccc(N2CCN(C(=O)COC(=O)CCc3ccccc3)CC2)cc1 | -0.829
CCCCCNCC(=O)Nc1cc(C(F)(F)F)ccc1OCCOC | -34.2
C=CCN(Cc1nc(-c2ccccc2)no1)C(=O)c1ccoc1C | -4.69
Cc1ccc(S(=O)(=O)N2CCN(Cc3nc4sc5c(c4c(=O)[nH]3)CCCC5)CC2)cc1 | -21.3
O=C(COc1ccccc1)Nc1cccc(-c2nc3cc4ccccc4cc3[nH]2)c1 | -9.82
O=C(c1oc2ccccc2c1CSCc1ccccc1)N1CCN(c2ncccn2)CC1 | 1.59
COc1ccc(NC(=O)COC(=O)Cc2c(F)cccc2Cl)cc1 | -0.319
COc1ccc(Nc2nc(N3CCCC3)nc3ccccc23)c(OC)c1 | -44.6
CCC(C)c1ccc(OCc2ccc(C(=O)OC)o2)cc1 (stereo not drawn) | -12.8
O=C(NCc1ccc(F)cc1)C(=O)NCC1OCCN1C(=O)c1ccc(Cl)cc1 (stereo not drawn) | -43.2
O=C(N/N=C/c1ccc([N+](=O)[O-])o1)c1cc(-c2ccc(-c3ccccc3)cc2)nc2ccccc12 | 17.7
CN(C)S(=O)(=O)c1ccc(C(=O)NCC(=O)N/N=C/c2ccccc2Cl)cc1 | 5.43

Structure (SMILES) | hERG current change (%, negative = inhibition) at 10uM [%]
COC(/C=C/Nc1ccc(Br)cc1)=C(C#N)C#N | -39.3
CCCOC(=O)CCCCCCCCC(O)CN1CCCCC1.Cl (stereo not drawn) | -30
O=c1c2ccccc2nc(/C=C/c2ccco2)n1-c1ccccc1O | -13.3
CC1CCN(C(=O)CSc2nnc(-c3ccc(S(=O)(=O)N4CCOCC4)cc3)n2C)CC1 | -4.38
CC(C)Cn1c(=O)c2ccccc2n2c(CCC(=O)NC3CCN(Cc4ccccc4)CC3)nnc12 | -39.4
COc1ccccc1N(C(=O)c1snc(C(N)=O)c1N)C(C(=O)NC1CCCC1)c1ccco1 (stereo not drawn) | -35.4
Cc1ccc(C(C)C)c(OCC(O)CN2CCN(CCO)CC2)c1.Cl (stereo not drawn) | -13.9
CCc1noc(C)c1C(=O)Nc1nc(-c2ccc(OC)cc2)cs1 | -6.43
Cc1ccc(C(=O)NCCc2nnc3ccc(SCC(=O)Nc4ccccc4F)nn23)cc1 | -12.7
Cc1cccc(CN2CCN(Cc3cccc(-n4cccn4)c3)CC2CCO)n1 (stereo not drawn) | -45.7
CCCCCn1c(C(C)NC(=O)CCC)nc2ccccc21 (stereo not drawn) | -48.4
COCCCNC(=O)c1ccc2c(c1)nc(C)n2-c1cccc(C)c1 | 6.05
CCC(=O)Nc1ccc(OCc2nc3ccccc3s2)cc1 | 21.1
N=c1c2c(ncn1CCCO)Oc1ccc3ccccc3c1C2c1ccccc1 (stereo not drawn) | -53.6
Cc1cccc2cc(CN(Cc3cccnc3)C(=O)c3cccs3)c3nnnn3c12 | 26.1
O=C(c1cc(-c2ccccc2)nc2ccccc12)N1CCN(c2ccccn2)CC1 | -27.6
O=C(Nc1ccc(F)cc1F)N1CCCN(c2ccc([N+](=O)[O-])cn2)CC1 | -50.2
O=C(CCn1c(=O)[nH]c2ccccc2c1=O)NCCCN1CCN(c2cccc(Cl)c2)CC1 | -65.4
CN(c1ccccc1)c1ccc(/C=C(\CCC(=O)O)c2nc3ccccc3s2)cc1[N+](=O)[O-] | 44.6
CCN(CCCNC(=O)Cn1ncc2c([nH]c3ccc(C)cc32)c1=O)c1ccccc1 | 19
NC(=S)N/N=C/c1coc2ccc(F)cc2c1=O | 10.3
CC(=O)C1=C(O)C(=O)N(c2ccc(O)cc2)C1c1ccc(Cl)cc1 (stereo not drawn) | 17.4
COc1cccc(C2CNC3(CCCC(C)C3)c3[nH]c4ccccc4c32)c1OC.Cl (stereo not drawn) | -23.6
COc1ccc(C(=O)CCC(=O)N2CCN(c3ccccc3)CC2)cc1 | -9.62

Structure (SMILES) | hERG current change (%, negative = inhibition) at 10uM [%]
COc1cccc(Cn2cccc(NC(=O)Nc3cccc(C#N)c3)c2=O)c1 | 6.1
CCC(C)(C)n1nnnc1C(C(C)C)N1CCSCC1 (stereo not drawn) | -61.6
C=CCN1C(=O)C(Cc2ccc(F)cc2)S/C1=N/N=C/c1cccs1 (stereo not drawn) | -9.46
Cc1ccc2nc(C)c3c(c2c1)SCC3 | -27.4
CSc1ccccc1C(=O)C1CCCN(Cc2cnn(-c3ccccc3)c2)C1 (stereo not drawn) | -67.4
Oc1ccc(-c2cccc(-c3ccc(O)cc3)c2)cc1 | 3.27
Cn1cnnc1Sc1ccc(C(=O)OCC(=O)NCC(F)(F)F)cc1[N+](=O)[O-] | 0.021
CC1CCCN(C(=O)C(=O)Nc2ccc3nc4n(c(=O)c3c2)CCCCC4)C1 (stereo not drawn) | -17.8
COc1ccc(F)cc1C(=O)C1CCCN(Cc2c(C)n(C)n(-c3ccccc3)c2=O)C1 (stereo not drawn) | -11.5
CN(Cc1nc2ccccc2n1C)S(=O)(=O)c1ccc(Cl)cc1 | 3.21
CN(C)S(=O)(=O)c1ccc(Cl)c(NC(=O)COC(=O)CN2C(=O)C3CCCCC3C2=O)c1 (stereo not drawn) | 6.74
CC(=O)NC1=C(NC2CCS(=O)(=O)C2)C(=O)c2ccccc2C1=O (stereo not drawn) | 18.4
O=C(c1cccc(C(F)(F)F)c1)C1CCCN(Cc2cccc(OCCO)c2)C1 (stereo not drawn) | -47.4
O=C(NC(=S)Nc1ccc2oc(=O)ccc2c1)c1cccc(Cl)c1 | 4.11
COc1cc(C)ccc1OCCOCCOc1ccc(C)cc1[N+](=O)[O-] | -36.1
CCOC(=O)C1(Cc2cccc(OC)c2)CCN(CC=C(C)C)CC1 | -22
Cn1c(=O)c2c(nc(NC3CCCCC3)n2Cc2ccccc2)n(C)c1=O | 14.2
CN1CCN(/N=C/c2nc(-c3ccc(Cl)cc3)n3ccccc23)CC1 | -62.1
Cc1ccc(C)c(-c2cc(C(=O)Nc3cccnc3)c3ccccc3n2)c1 | -61
Cc1occc1-c1nnc(SCC(=O)Nc2ccccc2)n1CCc1ccccc1 | -67
COc1ccc(C2CC(=O)c3cnn(-c4nc(C)cc(C)n4)c3C2)cc1OC (stereo not drawn) | -4.84
O=c1cc(CN2CCN(S(=O)(=O)c3ccccc3)CC2)nc2sccn12 | -2.25
COc1ccc(C)c2sc(N(CCCN(C)C)C(=O)c3ccc4c(c3)OCCO4)nc12.Cl | -75.6
COc1ccc(C(=O)CCN2CCC(C)CC2)cc1.Cl | -30

Structure (SMILES) | hERG current change (%, negative = inhibition) at 10uM [%]
CCc1ccccc1NC(=S)N(CCN1CCCCC1)Cc1ccco1 | -46.7
Cc1ccc(-c2noc(-c3ccccc3C(=O)NCC3CCCO3)n2)cc1 (stereo not drawn) | -18.6
O=C(C[n+]1ccn(-c2ccccc2)c1)c1ccc([N+](=O)[O-])cc1.[Br-] | -61.3
O=C(N/N=C/c1ccc(O)c([N+](=O)[O-])c1)c1ccncc1 | -7.5
Cc1ccccc1NC(=S)NCC1CCN(C(C)c2ccccc2)C1 (stereo not drawn) | 6.64
O=C(CN1CCCCC1)Nc1cc(Cl)ccc1Cl | -0.685
O=C(Nc1ccc(Br)cc1)N1CCCC(O)C1 (stereo not drawn) | 6.54
Cc1ccc(-c2csc3ncnc(N4CCN(C(=O)c5ccccc5)CC4)c23)cc1 | -30.5
Cl.OC(COCc1cccs1)CN1CCCCCC1 (stereo not drawn) | -21.9
O=C(NCC1CCC(C(=O)O)CC1)OCc1ccccc1 (stereo not drawn) | 3.13
COc1ccc(C(=O)N2CCN(c3ccccc3Cl)CC2)cc1S(=O)(=O)NC1CC1 | -32.7
CCOc1ccccc1NC(=O)N1CCC(c2nc3ccc(C)cc3[nH]2)CC1 | -55.5
CCC(=O)Nc1ccc(N2CCOCC2)c(S(=O)(=O)Nc2ccc(Cl)cc2)c1 | -25.2
O=C(CSc1nnc(-c2ccccc2F)n1C1CC1)NC(=O)c1cccc([N+](=O)[O-])c1 | -52.8
c1ccc(SCc2cn(C[C@H]3CC[C@@H]([C@@H]4CC[C@H](Cn5cc(CSc6ccccc6)nn5)O4)O3)nn2)cc1 | -62.1
CN(CCNC(=O)C1CCCN(c2ncnc3c2nc2n3CCCCC2)C1)Cc1ccccc1 (stereo not drawn) | -29.1
Cc1ccc(S(=O)(=O)c2cnc3cc(C)nn3c2N)cc1 | 0.694
CCCCOC(=O)Cn1c(=N)n(CCC)c2ccccc21.Cl | -31.5
COc1cc2c(C(=O)N3CCN(c4cccc(Cl)c4)CC3)cn(C)c(=O)c2cc1OC | -53.1
Cc1nn(Cc2c(Cl)cccc2Cl)c(C)c1N | 9.12
CCn1c(SCC(=O)NCc2cccs2)nnc1-c1cccs1 | -20.9
